Measured values reported in PubChem BioAssay (NCI).
About 83,000 compounds went through this panel and 20% of them were active in at least one assay; those are over-represented in the sample as a whole.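 Step 1: grow cells in 96-well plates. Step 2: add test compound at a single concentration. Step 3: incubate 48 h. Step 4: record percent growth.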 A number with no mark means an inactive call. Calls of active or inactive are those of the source. The calls were made as follows: active = growth percent below 10; inactive = the rest.

How the values were obtained:
Assay in all cases: NCI-60 one-dose screen, 48 h (100 = growth as untreated, 0 = no growth, -100 = all killed)
Conditions in all cases: 10 µM unless noted
DU-145 prostate = test system: DU-145 prostate
K-562 leukemia = test system: K-562 leukemia
MALME-3M melanoma = test system: MALME-3M melanoma
MDA-MB-231 breast = test system: MDA-MB-231 breast
RXF 393 renal = test system: RXF 393 renal
SF-268 CNS = test system: SF-268 CNS
SF-295 CNS = test system: SF-295 CNS
SF-539 CNS = test system: SF-539 CNS
UACC-257 melanoma = test system: UACC-257 melanoma
M14 melanoma = test system: M14 melanoma
HCT-15 colon = test system: HCT-15 colon
HT29 colon = test system: HT29 colon
SNB-75 CNS = test system: SNB-75 CNS
SNB-19 CNS = test system: SNB-19 CNS
U251 CNS = test system: U251 CNS
PC-3 prostate = test system: PC-3 prostate
SK-MEL-5 melanoma = test system: SK-MEL-5 melanoma
UACC-62 melanoma = test system: UACC-62 melanoma
LOX IMVI melanoma = test system: LOX IMVI melanoma
SK-MEL-28 melanoma = test system: SK-MEL-28 melanoma

SMILES	growth (DU-145 prostate)	growth (K-562 leukemia)	growth (MALME-3M melanoma)	growth (MDA-MB-231 breast)	growth (RXF 393 renal)	growth (SF-268 CNS)	growth (SF-295 CNS)	growth (SF-539 CNS)	growth (UACC-257 melanoma)	growth (M14 melanoma)	growth (HCT-15 colon)	growth (HT29 colon)	growth (SNB-75 CNS)	growth (SNB-19 CNS)	growth (U251 CNS)	growth (PC-3 prostate)	growth (SK-MEL-5 melanoma)	growth (UACC-62 melanoma)	growth (LOX IMVI melanoma)	growth (SK-MEL-28 melanoma)
Nc1ccc(Cl)c([N+](=O)[O-])c1	107%	84.6%	119%	107%	109%	96.7%	96.7%	101%	95.1%	95.7%	87.8%	106%	89.3%	108%	99.1%	88.3%	97.6%	80.1%	66.9%	100%
C#CCNC(=O)CC[C@@H](C)[C@H]1CC[C@H]2[C@@H]3CC[C@@H]4CC(=O)CC[C@]4(C)[C@H]3CC[C@]12C	-38.1% [100 µM] (active)	4.55% [100 µM] (active)	-82.2% [100 µM] (active)	-78% [100 µM] (active)	-76.1% [100 µM] (active)	-20.4% [100 µM] (active)	-51.3% [100 µM] (active)	-82.6% [100 µM] (active)	-0.129% [100 µM] (active)	-22.4% [100 µM] (active)	1.91% [100 µM] (active)	-25% [100 µM] (active)	-58.3% [100 µM] (active)	14.8% [100 µM]	-43.4% [100 µM] (active)	-14.6% [100 µM] (active)	-86.5% [100 µM] (active)	-74% [100 µM] (active)	-71.6% [100 µM] (active)	-84.4% [100 µM] (active)
Oc1cc(Nc2ccnc3cc(Cl)ccc23)c2ncccc2c1	58.4%	76.6%	52%	14.8%	68.6%	73.8%	108%	93.9%	82.2%	75.8%	82%	109%	53.2%	78.4%	77.1%	59.1%	79.2%	81.4%	72.7%	81.5%
O=C(NNc1ccc(-c2ccccc2)nn1)c1ccccc1	104%	92.2%	100%	97.4%	110%	95%	94.3%	102%	103%	98.8%	103%	107%	71%	95.4%	101%	102%	102%	96.6%	98.9%	105%
Cn1c(=O)c(C#N)c(-c2ccco2)n2c(S(=O)(=O)Cc3ccccc3)nnc12	77%	100%	63.6%	126%	91%	104%	112%	101%	8.93% (active)	57.6%	78.3%	92.5%	97.8%	115%	82.8%	112%	90.1%	75.5%	92.3%	99.1%
CCOc1cc(/C=N\NC(=O)N/N=C/c2ccc(O)c(OCC)c2)ccc1O	14.9%	10.6%	60.2%	51.5%	24.9%	45.7%	18%	-9.06% (active)	61.9%	19.3%	28.7%	27.6%	0.378% (active)	39.8%	33.7%	33%	11.5%	26.2%	42.6%	52.3%
COc1cc(/C=C/C(=O)/C=C/c2ccc(-n3ccnc3)cc2)ccc1O	54.4%	7.93% (active)	79.3%	63.7%	26.8%	54.8%	75.2%	-0.198% (active)	84.7%	104%	82.2%	3.46% (active)	62.3%	76.9%	-0.424% (active)	62.4%	74%	85.2%	-44% (active)	86.7%
O=C(Nc1cccnc1)c1ccc2ccc3ccc(C(=O)Nc4cccnc4)nc3c2n1	14.6%	17.1%	46.7%	25.2%	-50.4% (active)	15.9%	5.39% (active)	-6.56% (active)	30.8%	15.5%	19.9%	7.42% (active)	40.6%	13.2%	12.2%	33.2%	26.3%	29%	14%	17.7%
CC1(C)CC[C@]23CC[C@]4(C)[C@H](CC[C@@H]5[C@@]6(C)C/C(=C/c7cccnc7)C(=O)C(C)(C)[C@@H]6CC[C@]54C)[C@H]2[C@H]1OC3=O	56.9% [100 µM]	33% [100 µM]	31.2% [100 µM]	35.8% [100 µM]	38.8% [100 µM]	66.3% [100 µM]	46.7% [100 µM]	63.2% [100 µM]	31.9% [100 µM]	52.1% [100 µM]	42.7% [100 µM]	23.2% [100 µM]	19.8% [100 µM]	59.6% [100 µM]	34% [100 µM]	29.8% [100 µM]	-44.4% [100 µM] (active)	28.4% [100 µM]	29.2% [100 µM]	21.4% [100 µM]
CCn1cc(-c2ccnc(NCCNS(=O)(=O)c3cccc4ccccc34)c2)c(-c2cccc(O)c2)n1	97.9%	75.7%	109%	108%	92.9%	94.7%	101%	104%	109%	103%	96.7%	92.9%	107%	106%	53%	83.2%	95.8%	97.2%	111%	107%
CCN(CC)c1ccc2cc(C(Nc3ccc(C)cc3)c3nnnn3C(C)(C)C)c(=O)oc2c1 (stereo not given)	105%	87.5%	105%	84.5%	87.3%	92.6%	102%	103%	104%	103%	98.3%	94.8%	77.6%	87.8%	89.2%	73.7%	83.4%	71.7%	94.8%	106%
O=C(CSc1nc2ccc([N+](=O)[O-])cc2[nH]1)Nc1ccc(F)c(Cl)c1	32.2%	11.9%	-5.67% (active)	30.8%	29.7%	23.8%	18.1%	35%	10.5%	25.4%	18.5%	14.4%	28.7%	11.6%	11.6%	8.99% (active)	-10.8% (active)	5.92% (active)	24.2%	22%
CCCCCn1sc(=O)n(Cc2ccc(CNC(=O)OCc3ccc4cccc(O)c4n3)cc2)c1=O	-15% (active)	3.39% (active)	-77.7% (active)	-62.5% (active)	-76.8% (active)	27.6%	31.1%	-69.6% (active)	0.0301% (active)	-64.7% (active)	-20.5% (active)	-49.2% (active)	-4.62% (active)	37%	20.1%	3.68% (active)	-44.7% (active)	-64.2% (active)	-91.5% (active)	-35% (active)
Cc1cccc([N+](=O)[O-])c1I	116%	141%	116%	102%	111%	105%	101%	105%	96.7%	108%	113%	106%	94.9%	106%	93.8%	85.5%	109%	107%	101%	114%
